Most compounds without a hit are left out; they make up all but 0.89% or so of the library.
RPL19A-GFP yeast: RPL19A-GFP expression modulators in yeast, primary screen, cell-based, S. cerevisiae, multiplex flow cytometry, MLPCN | AID 2025, 2009 | percent response vs DMSO, % at 10 µM | 330,000 tested, 0.3% active | S. cerevisiae RPL19A-GFP strain, 3 h; active compounds read low;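 active = percent response vs DMSO below 50%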;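 note: median channel GFP fluorescence of the barcoded RPL19A-GFP strain; ratio of sample median GFP to plate DMSO average so 100% = DMSO; lower means less RPL19A-GFP as with rapamycin TOR inhibition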
CIT2-GFP yeast: modulators of CIT2-GFP expression in yeast, primary screen, S. cerevisiae, GFP fusion, multiplex flow cytometry, MLPCN library. GFP response vs DMSO, % at 10 µM. S. cerevisiae CIT2-GFP strain, 3 h; 100 means same as DMSO wells. AID 2029, 2009. 320,000 tested, 0.065% active;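 active = GFP response relative to DMSO above a set limit, near the screen mean plus 3 SD, cut at about 150% in these data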;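 note: ratio of well median GFP fluorescence to mean of DMSO wells on the plate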
LAP4 TOR yeast: modulators of LAP4-GFP expression in yeast, primary screen, S. cerevisiae, multiplex flow cytometry, MLPCN library. GFP response vs DMSO, % at 10 µM. AID 2023, 2009. 320,000 tested, 0.34% active. 3 h; median GFP as percent of DMSO wells;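 active = GFP response vs DMSO above a set limit, about the screen mean plus 3 SD, cut at about 150% in these data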
AGP1-GFP MLPCN: modulators of AGP1-GFP expression in yeast TOR pathway, primary screen, cell-based, multiplex flow cytometry, S. cerevisiae, MLPCN library; GFP response vs DMSO, % at 10 µM; 320,000 tested, 0.02% active; 3 h; GFP as percent of DMSO wells; AID 2066, 2009;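 active = GFP response relative to DMSO above a set limit, near screen average plus 3 SD, cut at about 150% in these data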;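 note: median GFP channel fluorescence of the gated AGP1 strain per well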
MEP2 TOR yeast: modulators of MEP2-GFP levels in yeast, primary screen, S. cerevisiae, multiplex flow cytometry, MLPCN library; S. cerevisiae MEP2-GFP strain, 3 h; 100% = DMSO control level; GFP response vs DMSO, % at 10 µM; 330,000 tested, 0.51% active;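 active = GFP response versus DMSO above a set limit, roughly screen mean plus 3 SD, cut at about 180% in these data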;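 note: median GFP fluorescence of the barcode-gated MEP2-GFP cells per well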
LAP4 cherry2: LAP4-GFP expression modulators in yeast, confirmation, cell-based, second cherry pick, flow cytometry. 590 tested, 20% active. GFP response vs DMSO, % at 10 µM. S. cerevisiae LAP4-GFP strain, 3 h. shares compounds with LAP4 TOR yeast;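 active = GFP signal as percent of the solvent control above about 150%, meaning raised reporter expression, limit read from the data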;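 note: ratio of well median GFP fluorescence to plate DMSO mean so 100% = DMSO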
MEP2 cherry2: modulators of MEP2-GFP levels in yeast, confirmation, S. cerevisiae, flow cytometry GFP, second cherry picks; AID 2622, 2010; GFP response vs DMSO, % at 10 µM; 590 tested, 10% active; S. cerevisiae MEP2-GFP strain, 3 h; shares compounds with LAP4 TOR yeast;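 active = GFP signal above 150% of the solvent control wells, that is a rise of more than half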;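 note: median channel GFP fluorescence of all gated yeast cells per well; ratio of median GFP to plate DMSO average so 100% = DMSO level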
RPL19A GFP CP2: RPL19A-GFP modulators in TOR pathway yeast, confirmation, cell-based, S. cerevisiae, flow cytometry, second cherry pick | AID 2623, 2010 | 590 tested, 3% active | S. cerevisiae RPL19A-GFP strain, 3 h; active compounds read low; 100% means same as DMSO wells | shares compounds with LAP4 TOR yeast | GFP response vs DMSO, % at 10 µM;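 active = under 65% GFP response relative to DMSO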;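 note: median GFP channel fluorescence per well over the all cells gate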
CIT2 GFP CP2: modulators of CIT2-GFP expression in yeast, confirmation, flow cytometry, second cherry pick, single plex. 590 tested, 8% active. shares compounds with LAP4 TOR yeast. S. cerevisiae CIT2-GFP strain, 3 h; DMSO control wells read 100%. GFP response vs DMSO, % at 10 µM;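 active = GFP response vs DMSO above about 150%, limit read from the data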;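 note: median green fluorescence per well over all gated yeast cells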
AGP1-GFP pick2: AGP1-GFP expression modulators, hit retest, confirmation, cell-based, flow cytometry, S. cerevisiae, cherry pick set 2 | shares compounds with LAP4 TOR yeast | S. cerevisiae AGP1-GFP strain, 3 h | percent response vs DMSO, % at 10 µM | 590 tested, under 10 active | AID 2643, 2010;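 active = over 150 percent of DMSO response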;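 note: median GFP channel fluorescence over all cells without mother daughter split; sample median GFP divided by mean DMSO control so 100% equals DMSO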
Yeast autofluor: compound autofluorescence in yeast s288c, dose response, artefact control for yeast TOR pathway GFP screen, s288c strain | shares compounds with LAP4 TOR yeast | S. cerevisiae s288c, 520 nm autofluorescence, flow cytometry, 3 h; active compounds read high; zero means same as solvent-only cells | fluorescence change (kMESF span) at 33 µM | 610 tested, under 10 active;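 active = fluorescence span over the dose series, or activity score, above about 33, limit read from the data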
Yeast autofl DR: autofluorescence of compounds in yeast s288c, dose response, artefact control for yeast TOR pathway GFP screen, primary hits, KU SAR, s288c parental. S. cerevisiae s288c parental, compound autofluorescence, flow cytometry, 3 h. 110 tested, under 10 active. shares compounds with LAP4 TOR yeast. fluorescence change (span) at 33 µM;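 active = fluorescence change span, or the activity score built from it, above 25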
TORC1 bypass gr: wild-type yeast growth inhibition sparing TORC1 bypass cells, mechanism study for yeast TOR pathway GFP screen, BY4741 wild type, TORC1 bypass strain. 120 tested, under 10 active. shares compounds with LAP4 TOR yeast. growth rating (0-3) at 30 µM. S. cerevisiae BY4741 spot growth rating, 48-72 h; active compounds read low. AID 504456, 2011;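 active = growth rating at most 1 for wild type yeast while the TORC1 bypass strain still grows fully, rated 3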
Numbers without * were called inactive; . = no result given; + = active, no number; [ ] = dose if it differs, or a comment.

SMILES	RPL19A-GFP yeast	CIT2-GFP yeast	LAP4 TOR yeast	AGP1-GFP MLPCN	MEP2 TOR yeast	LAP4 cherry2	MEP2 cherry2	RPL19A GFP CP2	CIT2 GFP CP2	AGP1-GFP pick2	others
COC(=O)CCC(=O)OC1(C)C(=O)C2=COC(c3ccc(OC)cc3)=CC2=C(Br)C1=O (stereo unspecified)	39*	49	127	18	79	151*	129	72	108	43	Yeast autofluor=2.2
CCn1c(=O)c([N+](=O)[O-])c(NCc2ccco2)c2ccccc21	92	95	201*[may fluoresce green]	96	109	104	115	98	107	101
CCOc1ccc(CCNC(=O)COC(=O)c2oc3ccccc3c2COC)cc1OCC	96	90	104	97	105	.	.	.	.	.
COc1cccc(C(c2c(N)[nH]c(=S)[nH]c2=O)c2c(N)[nH]c(=S)[nH]c2=O)c1	99	96	112	106	98	.	.	.	.	.
COc1ccc(OC)c(S(=O)(=O)NC2CCCCNC2=O)c1 (stereo unspecified)	104	103	99	97	115	.	.	.	.	.
Cc1ccc(NC(=O)COC(=O)COc2cccc3c2OC(C)(C)C3)cc1C	107	157*[may fluoresce green]	167*[may fluoresce green]	91	212*[may fluoresce green]	98	100	103	98	101
O=C(CN(Cc1ccc(F)cc1)C(=O)CCC(=O)Nc1nccs1)NCC1CCCO1 (stereo unspecified)	104	112	95	105	106	.	.	.	.	.
O=C(Nc1nnc(-c2ccc(F)cc2)o1)c1cc(Cl)sc1Cl	98	102	164*	115	118	167*	121	112	139	104	Yeast autofluor=0.7
CNc1nc(N)cc(Nc2cccc(Cl)c2)n1	.	.	.	.	.	.	.	.	.	.	TORC1 bypass gr=3
COc1cccc2cc(-c3nc4ccccc4o3)c(=O)oc12	56	85	114	67	103	105	102	60*	98	65	Yeast autofluor=0.71
COc1cccc(-c2ncc3ccccc3c2COC(=O)c2cccc(Br)c2)c1	95	81	159*	101	103	132	98	91	105	96
